From PubChem BioAssay (Tox21) come the findings set out here.

Several values for one entry are separate records, joined by “and”; a condition that tells them apart may be missing. Equal values may be shown once. Inconclusive results are not listed. Activity calls are given as the source filed them. Unless noted, calls come from the whole dose curve.

Experiment [1] in a line: Nuclear factor erythroid 2-related factor 2/antioxidant responsive element (Nrf2/ARE) small molecule agonists: luciferase reporter gene qHTS assay in human keratinocytes (AID 1919969). Note: nearly all actives have a fitted effect of over 35% in size. Note: potency is the fitted concentration of half-maximal effect. On the technique in general: In a reporter assay the amount or activity of a reporter protein is the signal.
In experiment [2] the target is Gonadotropin-releasing hormone receptor (Homo sapiens) (UniProt P30968). Put plainly: Human gonadotropin-releasing hormone receptor (GnRHR) small molecule agonists, calcium flux assay in GnRHR-HEK293 cells (AID 1920063). Note: nearly all actives have a fitted effect of over 35% in size. In a few lines: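 Cells: HEK293 stably expressing human GnRHR. Steps: overnight (18 h) culture, 1 h calcium dye loading at 37 C, compound addition, kinetic fluorescence read at 480/540 nm. Each compound tested at 15 concentrations in triplicate.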
In general terms: A change in cytosolic calcium serves as a functional read-out for many receptors and channels.

Experiment [3] deals with KiSS-1 receptor (Homo sapiens) (UniProt Q969F8). Put plainly: Human kisspeptin (KISS1R) small molecule agonists, calcium flux assay in KISS1R-HEK293 cells (AID 1920064; active = well fitted activation curve with a large enough effect in the repeat runs). In a few lines: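 Cells plated and incubated 18 h; dye added, 1 h at 37 C; compounds in DMSO pinned in; signal read at 480/540 nm every second for 3 min. Each compound tested at 15 concentrations in triplicate.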

Experiment [4] in a line: p53 small molecule agonists, cell-based qHTS assay with human liver microsomes (AID 1963577). In outline: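 Cells carrying a p53-responsive bla reporter were rested 5 h (37 C, 5% CO2) before compound transfer. Human liver microsomes plus NADPH, 0.5 mg/mL final apiece, supplied metabolism during the 16 h 37 C exposure.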
Background: Quantitative high-throughput screening tests each substance at several concentrations.

The nature of experiment [5]: p53 small molecule agonists, cell-based qHTS assay with rat liver microsomes (AID 1963578). In a few lines:
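Fluorescence from a beta-lactamase reporter under a p53 response element was measured after cells had been incubated 16 h at 37 C with test compound and rat liver microsomes plus NADPH (0.5 mg/mL final each).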

Experiment [6] is described as follows: p53 small molecule agonists, cell-based qHTS assay with human liver microsomes: qHTS cell viability counter screen (AID 1963579). Note: nearly all actives have a fitted effect of over 45% in size. In a few lines: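 Seed p53RE-bla cells at 4,000 per well; incubate 5 h at 37 C; add compound, human liver microsomes and NADPH; incubate 16 h at 37 C; add CellTiter-Glo; after 30 min at room temperature, read luminescence.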
Experiment [7] is described as follows: p53 small molecule agonists, cell-based qHTS assay with rat liver microsomes: qHTS cell viability counter screen (AID 1963580). Note: nearly all actives have a fitted effect of over 45% in size. In outline:
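p53RE-bla HCT-116 cells (4,000/well) rested 5 h at 37 C, then given Tox21 compounds in DMSO with rat liver microsomes (0.5 mg/mL final) plus NADPH (0.5 mg/mL final) for 16 h at 37 C. Viability read by CellTiter-Glo luminescence after 30 min at room temperature.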

Experiment [8] in a line: p53 small molecule agonists, cell-based qHTS assay: qHTS cell viability counter screen (AID 1963581). Note: nearly all actives have a fitted effect of over 45% in size. In outline:
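Cells: HCT-116 with p53 response element-driven beta-lactamase. Treatment: 16 h, 37 C, compounds in DMSO. Read: CellTiter-Glo luminescence after 30 min RT.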

The target in experiment [9] is 5-hydroxytryptamine receptor 2A (Homo sapiens) (UniProt P28223). The experiment in a line: 5-hydroxytryptamine receptor 2A (HTR2A) small molecule antagonists, cell-based qHTS assay (AID 1963586). Note: nearly all actives have a fitted effect of over 45% in size. Note: potency is the fitted concentration of half-maximal effect. In a few lines:
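Antagonist-mode intracellular calcium assay: DOI (4 nM) added after 5 min compound pre-incubation at room temperature to dye-loaded HTR2A-CHO cells. Fluorescence followed for 3 min, sampled every second.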

The target is the same in experiment [10]. Put plainly: 5-hydroxytryptamine receptor 2A (HTR2A) small molecule agonists, cell-based qHTS assay (AID 1963587). Note: nearly all actives have a fitted effect of over 30% in size. Note: potency is the fitted concentration of half-maximal effect. In a few lines:
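HTR2A-CHO cells, plated 18 h at 37 C/5% CO2, dye-loaded 1 h at 37 C; compounds in DMSO added by pin tool (agonist mode). Intracellular calcium flux read as kinetic fluorescence on FDSS over 2 min at 1 s intervals.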

For experiment [11], the target named is Muscarinic acetylcholine receptor M1 (Homo sapiens) (UniProt P11229). The experiment in a line: Cholinergic receptor muscarinic 1 (CHRM1) small molecule antagonists, cell-based qHTS assay (AID 1963588). Note: nearly all actives have a fitted effect of over 40% in size. In outline:
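CHRM1-CHO calcium-flux assay, antagonist mode. Cells were seeded 18 h, dye-loaded 1 h at 37 C and given compound for 5 min at RT, then acetylcholine was added at 50nM. FDSS fluorescence was read 3 min; 15 concentrations, three runs.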

Experiment [12] has the same target. Put plainly: Cholinergic receptor muscarinic 1 (CHRM1) small molecule agonists, cell-based qHTS assay (AID 1963589). Note: nearly all actives have a fitted effect of over 35% in size. In outline:
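Agonist-mode qHTS in CHO cells stably carrying human muscarinic M1. Intracellular calcium is tracked by fluorescence every second after compound transfer; each compound runs at 15 concentrations in three independent runs.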

In experiment [13] the target is Beta-2 adrenergic receptor (Homo sapiens) (UniProt P07550). Put plainly: Adrenergic beta2 receptor (ADRB2) small molecule antagonists, cell-based qHTS assay (AID 1963592). Note: series mostly up to about 92 µM; nearly all actives have a fitted effect of over 50% in size. In outline: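 Cells (CHO, stable ADRB2 overexpression) incubated 18-20hr at 37C; compounds added from DMSO; agonist mix (1nM isoproterenol, 100uM IBMX, 25uM Ro-20-1724) added; 0.5hr RT; d2-cAMP and anti-cAMP-cryptate added; 1hr RT; 665/615 nm read.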

Experiment [14] addresses D(2) dopamine receptor (Homo sapiens) (UniProt P14416). Put plainly: Dopamine D2 receptor (DRD2) small molecule agonists, cell-based qHTS assay (AID 1963594). Note: nearly all actives have a fitted effect of over 35% in size. In a few lines:
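HEK293 cells stably expressing DRD2 were cultured 24 h at 37 C, then given Ro20-1724 (0.1 mM final) and compounds for 10 min at room temperature. NKH477 (200nM) was then added for 30 min. cAMP was read by HTRF.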

Experiment [15] in a line: p53 small molecule agonists, cell-based qHTS assay (AID 1963582; active = well fitted activation curve with a large enough effect in the signal ratio in the repeat runs, not every such curve was filed as active; the % refers to the signal ratio). In outline: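 Quantitative HTS in p53RE-bla cells: after a 5 h settling period, compounds delivered in DMSO were left on cells for 16 h at 37 C, and reporter induction was measured as fluorescence following 2 h substrate loading.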
The nature of experiment [16]: cAMP Responsive Elements (CRE) small molecule agonists, cell-based qHTS assay (AID 1963590). In outline: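 Agonist mode qHTS in CRE-bla HEK 293T cells: compounds dosed from DMSO for 3 h at 37 C/5% CO2, followed by LiveBLAzer B/G FRET substrate for 2 h at room temperature.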
A short description of experiment [17]: cAMP Responsive Elements (CRE) small molecule antagonists, cell-based qHTS assay (AID 1963591; active = well fitted inhibition curve with a large enough effect in the signal ratio in the repeat runs, not every such curve was filed as active; the % refers to the signal ratio). In outline: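 Antagonist mode: test compounds are co-incubated with the adenylyl cyclase activator NKH477 (0.25 uM final) on CRE-bla HEK293T cells for 3 h at 37 °C, followed by LiveBLAzer substrate loading.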
Experiment [18] has as its target D(2) dopamine receptor (Homo sapiens) (UniProt P14416). Put plainly: Dopamine D2 receptor (DRD2) small molecule antagonists, cell-based qHTS assay (AID 1963595; active = well fitted inhibition curve with a large enough effect in the signal ratio in the repeat runs, with a control signal flat; the % refers to the signal ratio). In a few lines: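 Antagonist mode in DRD2-HEK293 cells: after compound addition with 0.1 mM Ro20-1724, cells received quinpirole (12 nM) and NKH477 (200 nM) for 30 min at room temperature; HTRF cAMP read after 1 h detection.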

Experiment [19] addresses Beta-2 adrenergic receptor (Homo sapiens) (UniProt P07550). Put plainly: Adrenergic beta2 receptor (ADRB2) small molecule agonists, cell-based qHTS assay (AID 1963593).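 Note: CHO cells stably overexpressing human ADRB2.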 In outline:
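CHO cells stably over-expressing ADRB2 were plated overnight at 37C, then dosed with compounds plus a stimulation mix containing 100uM IBMX and 25uM Ro-20-1724 for 0.5hr at room temperature. cAMP was measured by HTRF competition, 1hr.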

Experiment [20] is described as follows: G protein-coupled receptor (GPCR) small molecule agonists, calcium flux assay: HEK293 wild type cell line counter screen (AID 1920065). In a few lines: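 Counter-screen of the Tox21 10K library for non-specific calcium release: dye-loaded cells received compounds in DMSO and were monitored by kinetic fluorescence (480/540 nm, 3 min). Fifteen concentrations, run in triplicate.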

Sequence of D(2) dopamine receptor (Homo sapiens) (P14416 whole entry, looked up): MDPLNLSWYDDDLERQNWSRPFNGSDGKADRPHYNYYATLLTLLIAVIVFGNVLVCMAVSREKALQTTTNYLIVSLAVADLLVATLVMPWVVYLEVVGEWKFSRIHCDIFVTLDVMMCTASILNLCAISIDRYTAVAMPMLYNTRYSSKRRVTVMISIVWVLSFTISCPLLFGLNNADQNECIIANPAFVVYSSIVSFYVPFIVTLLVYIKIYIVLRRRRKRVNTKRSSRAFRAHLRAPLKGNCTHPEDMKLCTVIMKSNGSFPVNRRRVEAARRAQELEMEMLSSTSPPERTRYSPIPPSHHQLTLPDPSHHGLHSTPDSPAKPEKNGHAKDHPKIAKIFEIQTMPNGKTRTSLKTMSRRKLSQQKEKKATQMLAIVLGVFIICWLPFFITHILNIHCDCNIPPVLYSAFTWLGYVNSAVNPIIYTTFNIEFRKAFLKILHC
Sequence of 5-hydroxytryptamine receptor 2A (Homo sapiens) (P28223 whole entry, looked up): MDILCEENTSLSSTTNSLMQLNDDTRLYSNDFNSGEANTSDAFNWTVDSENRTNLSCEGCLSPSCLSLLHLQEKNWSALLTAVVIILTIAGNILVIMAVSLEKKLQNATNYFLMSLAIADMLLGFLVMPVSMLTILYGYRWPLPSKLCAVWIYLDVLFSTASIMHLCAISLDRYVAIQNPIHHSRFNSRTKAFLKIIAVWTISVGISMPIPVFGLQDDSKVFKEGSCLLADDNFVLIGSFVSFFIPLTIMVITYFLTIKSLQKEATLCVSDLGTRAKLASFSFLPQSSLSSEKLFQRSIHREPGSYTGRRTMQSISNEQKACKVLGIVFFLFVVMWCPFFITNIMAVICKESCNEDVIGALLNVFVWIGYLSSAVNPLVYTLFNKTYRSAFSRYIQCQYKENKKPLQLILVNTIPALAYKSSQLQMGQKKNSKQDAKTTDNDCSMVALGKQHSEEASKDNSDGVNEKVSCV
Sequence of Gonadotropin-releasing hormone receptor (Homo sapiens) (P30968 whole entry, looked up): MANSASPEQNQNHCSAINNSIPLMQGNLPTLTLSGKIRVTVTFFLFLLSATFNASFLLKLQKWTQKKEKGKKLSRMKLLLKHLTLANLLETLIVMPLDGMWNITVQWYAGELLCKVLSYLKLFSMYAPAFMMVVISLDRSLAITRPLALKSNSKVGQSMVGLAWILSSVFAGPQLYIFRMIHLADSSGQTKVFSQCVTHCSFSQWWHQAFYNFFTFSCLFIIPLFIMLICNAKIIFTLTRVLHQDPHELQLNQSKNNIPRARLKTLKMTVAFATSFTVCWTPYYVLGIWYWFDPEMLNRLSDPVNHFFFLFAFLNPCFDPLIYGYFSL
Sequence of Muscarinic acetylcholine receptor M1 (Homo sapiens) (P11229 whole entry, looked up): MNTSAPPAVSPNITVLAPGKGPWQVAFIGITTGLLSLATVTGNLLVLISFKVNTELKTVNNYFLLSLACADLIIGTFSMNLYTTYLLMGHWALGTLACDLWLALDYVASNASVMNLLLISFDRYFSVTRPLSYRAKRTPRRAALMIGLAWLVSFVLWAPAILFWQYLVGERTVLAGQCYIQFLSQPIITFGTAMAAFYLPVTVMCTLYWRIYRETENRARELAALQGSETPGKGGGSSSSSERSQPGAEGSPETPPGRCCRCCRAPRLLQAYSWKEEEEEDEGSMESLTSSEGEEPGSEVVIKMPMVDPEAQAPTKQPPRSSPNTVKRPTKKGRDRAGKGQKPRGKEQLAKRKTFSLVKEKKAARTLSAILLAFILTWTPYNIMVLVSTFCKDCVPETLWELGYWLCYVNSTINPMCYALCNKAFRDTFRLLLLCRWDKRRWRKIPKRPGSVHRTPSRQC
Sequence of Beta-2 adrenergic receptor (Homo sapiens) (P07550 whole entry, looked up): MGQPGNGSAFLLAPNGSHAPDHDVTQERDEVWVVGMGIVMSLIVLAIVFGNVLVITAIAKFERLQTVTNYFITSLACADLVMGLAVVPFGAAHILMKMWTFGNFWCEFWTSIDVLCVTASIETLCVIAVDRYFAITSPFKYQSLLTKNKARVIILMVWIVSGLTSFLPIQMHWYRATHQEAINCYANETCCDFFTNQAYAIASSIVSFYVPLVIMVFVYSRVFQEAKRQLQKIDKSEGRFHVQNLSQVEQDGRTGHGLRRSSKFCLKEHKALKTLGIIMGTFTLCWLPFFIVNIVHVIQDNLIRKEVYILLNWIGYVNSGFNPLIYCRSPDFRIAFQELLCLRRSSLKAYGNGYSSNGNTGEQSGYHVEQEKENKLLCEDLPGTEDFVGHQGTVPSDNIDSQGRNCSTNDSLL
Sequence of KiSS-1 receptor (Homo sapiens) (Q969F8 whole entry, looked up): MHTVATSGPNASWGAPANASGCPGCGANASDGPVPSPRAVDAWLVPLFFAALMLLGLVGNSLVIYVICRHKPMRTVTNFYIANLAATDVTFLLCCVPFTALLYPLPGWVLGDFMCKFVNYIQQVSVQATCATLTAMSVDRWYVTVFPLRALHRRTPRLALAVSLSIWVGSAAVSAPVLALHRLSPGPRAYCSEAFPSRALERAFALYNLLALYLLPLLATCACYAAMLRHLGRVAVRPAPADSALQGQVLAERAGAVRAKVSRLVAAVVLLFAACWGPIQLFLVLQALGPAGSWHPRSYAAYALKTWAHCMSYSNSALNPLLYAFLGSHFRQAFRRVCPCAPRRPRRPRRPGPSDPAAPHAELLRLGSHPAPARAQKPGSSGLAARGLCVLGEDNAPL

For the compound `CCCCOCN(C(=O)CCl)c1c(CC)cccc1CC`, the Potency in [1] is 24.3 µM (active). Also, the Potency entry in experiment [2], in [3], in [4], in [5], in experiment [6] and in experiment [7] was “inactive” throughout. Besides, the Potency entry in [8], in [9], in experiment [10], in experiment [11], in experiment [12] and in [13] was “inactive” in each case. The Potency entry in experiment [14] is “inactive”.
Regarding `COc1cc(CC(C)N)cc(OC)c1OC` (centres undefined), the Potency result in experiment [1], in experiment [2], in [3], in [5], in experiment [7] and in experiment [8] was “inactive” in each case. For the same compound, the Potency result in experiment [15], in experiment [11], in experiment [12], in experiment [16], in [17] and in experiment [18] was “inactive” throughout. Further, the Potency in [9] is 0.228 µM (active); in experiment [10], 0.265 µM (active).
As to `O=[N+]([O-])c1ccc(Oc2ccc(C(F)(F)F)cc2[N+](=O)[O-])cc1`, the Potency in [1] was 48.6 µM (active). Moreover, the Potency entry in experiment [2], in experiment [3], in experiment [4], in experiment [5], in experiment [6] and in [7] was “inactive” in each case. Besides, the Potency entry in experiment [8], in experiment [9], in [10], in experiment [12], in [17] and in experiment [13] was “inactive” each time. The Potency result in experiment [19], in [14] and in [18] was “inactive” throughout.
For `ClC1=C(Cl)[C@]2(Cl)[C@H]3[C@H]([C@@H]4C=C[C@H]3C4)[C@@]1(Cl)C2(Cl)Cl`, the Potency entry in experiment [1], in experiment [2], in [3], in [4], in [5] and in [6] was “inactive” throughout. Besides, the Potency entry in experiment [7], in experiment [8], in experiment [15], in experiment [9], in [10] and in experiment [11] was “inactive” in each case. For the same compound, the Potency result in [12], in [16], in experiment [17], in experiment [13], in experiment [14] and in experiment [18] was “inactive” throughout.
As for `COP(=O)(OC)OC(Br)C(Cl)(Cl)Br` (centres undefined), the Potency in [1] is 27.3 µM (active) and 54.5 µM (active). Also, the Potency result in experiment [2], in experiment [3], in experiment [6], in [7], in experiment [8] and in experiment [9] was “inactive” throughout. For the same compound, the Potency result in experiment [10], in experiment [11], in [12], in experiment [16], in [17] and in experiment [13] was “inactive” in each case. Besides, the Potency result in experiment [14] and in [18] was “inactive” throughout.
For the compound `O=C1NC(=O)C(=O)C(=O)N1`, the Potency entry in experiment [1], in [2], in experiment [3], in experiment [20], in experiment [6] and in [7] was “inactive” in each case. The Potency entry in experiment [8], in experiment [9], in experiment [10], in experiment [11], in experiment [12] and in experiment [16] was “inactive” in each case. Further, the Potency result in [17], in experiment [13], in experiment [19], in experiment [14] and in experiment [18] was “inactive” each time.
